# Screening data deposited in PubChem by several laboratories.
# Hits are enriched below; roughly 1.8% of the tested compounds scored in any of these assays.
# GC-A act: GC-A stimulated cGMP production enhancers – HEK293 GC-A cells, cGMP TR-FRET, EC30 ANP, primary screen; Atrial natriuretic peptide receptor 1 (Homo sapiens), P16066; 0% at EC30 ANP, 100% saturating ANP; activation, % at 10 µM; 370,000 tested, 0.14% active; AID 1671463, 2021; in the data active = activation above about 40%
# GC-B act: human GC-B receptor activators, primary screen, HEK293 GC-B cells, cGMP TR-FRET, EC30 CNP; 370,000 tested, 0.11% active; Atrial natriuretic peptide receptor 2 (Homo sapiens), P20594; 0% at EC30 CNP, 100% saturating CNP; activation, % at 10 µM; AID 1920062, 2024;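 active = activation at 10 µM reaching about 35% in either raw or pattern-adjusted values, limit read from the data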
# Target sequence (P20594 whole entry, looked up): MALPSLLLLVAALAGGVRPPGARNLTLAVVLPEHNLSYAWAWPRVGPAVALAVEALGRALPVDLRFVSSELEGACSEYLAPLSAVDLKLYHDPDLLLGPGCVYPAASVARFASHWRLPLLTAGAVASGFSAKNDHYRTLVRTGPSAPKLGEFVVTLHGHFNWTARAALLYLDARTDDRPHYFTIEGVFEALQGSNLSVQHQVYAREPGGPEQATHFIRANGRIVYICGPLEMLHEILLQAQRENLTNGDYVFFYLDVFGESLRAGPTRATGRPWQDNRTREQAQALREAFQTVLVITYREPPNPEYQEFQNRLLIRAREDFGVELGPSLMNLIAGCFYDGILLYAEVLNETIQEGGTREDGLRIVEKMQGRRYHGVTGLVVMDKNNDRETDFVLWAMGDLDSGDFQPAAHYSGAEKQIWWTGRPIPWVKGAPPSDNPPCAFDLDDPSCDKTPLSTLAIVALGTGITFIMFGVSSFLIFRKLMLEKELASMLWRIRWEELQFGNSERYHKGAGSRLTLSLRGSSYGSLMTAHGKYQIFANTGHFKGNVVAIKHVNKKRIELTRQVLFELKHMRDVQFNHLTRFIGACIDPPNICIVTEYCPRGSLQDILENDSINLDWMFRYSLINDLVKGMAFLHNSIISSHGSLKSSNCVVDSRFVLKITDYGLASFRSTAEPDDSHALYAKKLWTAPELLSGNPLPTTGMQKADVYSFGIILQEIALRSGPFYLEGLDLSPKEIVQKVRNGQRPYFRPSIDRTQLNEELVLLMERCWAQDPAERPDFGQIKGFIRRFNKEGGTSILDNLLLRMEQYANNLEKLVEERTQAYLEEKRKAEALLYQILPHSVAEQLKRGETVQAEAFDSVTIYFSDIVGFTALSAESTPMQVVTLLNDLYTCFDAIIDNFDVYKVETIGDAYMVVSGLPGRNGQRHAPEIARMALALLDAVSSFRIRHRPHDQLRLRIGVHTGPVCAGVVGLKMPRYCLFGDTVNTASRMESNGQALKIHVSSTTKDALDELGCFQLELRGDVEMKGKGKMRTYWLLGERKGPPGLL
# bovine MsrA act: bovine MsrA enzyme activators, primary screen, biochemical, absorbance, HTS; Methionine sulfoxide reductase A (Bos taurus); purified bovine MsrA, absorbance read-out; activation, % at 10.6 µM; 360,000 tested, 0.3% active; AID 602163, 2012; in the data active = activation above about 7.5%
# MsrA inh: bovine MsrA enzyme inhibitors, primary screen, biochemical, absorbance, HTS; AID 651718, 2012; purified bovine MsrA, absorbance read-out; inhibition, % at 15.5 µM; Methionine sulfoxide reductase A (Bos taurus); 360,000 tested, 0.75% active; in the data active = inhibition above about 4.5%
# m5-HT2A agonist: mouse Htr2a agonists via beta-arrestin recruitment, primary screen, cell-based, luminescence. CHO-K1 mHTR2A beta-arrestin complementation; percent of 30 µM serotonin response. activation, % at 7.6 µM. AID 624169, 2012. 360,000 tested, 0.66% active;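 active = activation above a run cutoff, the mean activation of all tested compounds plus 3 SD, cut at about 14% in these data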
# OPRM1 ag: OPRM1 agonists via beta-arrestin recruitment, confirmation, counter-screen for mouse HTR2A agonist project, cell-based, luminescence, single concentration; 2,300 tested, 5.3% active; activation, % at 9.3 µM; U2OS OPRM1 beta-arrestin PathHunter; DMSO 0%, DAMGO 9.3 µM 100%; shares compounds with m5-HT2A agonist; AID 624380, 2012;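 active = mean activation above the mean of DMSO-only wells plus 3 SD, cut at about 0.5% in these data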
# HTR2A ag conf: mouse HTR2A agonists, beta-arrestin recruitment, confirmation, cell-based, luminescence, CHO-K1 PathHunter, triplicate. shares compounds with m5-HT2A agonist. DMSO 0%, 30 µM serotonin 100%. activation, % at 7.6 µM. 2,300 tested, 19% active;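 active = mean activation across triplicates above the hit threshold derived in the original primary screen, cut at about 15% in these data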
# Numbers stand for hits; i = inactive; nt = no result shown.
SMILES,GC-A act,GC-B act,bovine MsrA act,MsrA inh,m5-HT2A agonist,OPRM1 ag,HTR2A ag conf
COC(=O)[C@]12C[C@H](CC(=O)NCc3ccc(C)o3)C(=O)N(Cc3ccc(Cl)cc3Cl)C1=C[C@H](C(C)(C)C)O[C@@H]2C,i,i,nt,nt,nt,nt,nt
CCCC(=O)Nc1nc2ccc(OCC)cc2s1,i,i,i,i,i,nt,nt
Oc1[nH]c2ccc(Br)cc2c1N=NC(=S)Nc1ccc(F)cc1,i,i,i,i,i,nt,nt
Nc1nc(=S)c2ncn([C@@H]3O[C@H](CO)[C@@H](O)[C@H]3O)c2[nH]1,i,i,i,i,i,nt,nt
Cc1cc(C)n(CCN(C)Cc2nc(Cc3ccccc3F)no2)n1,i,i,i,i,38,i,i
CCN(CC)C(=O)c1c(-c2ccccc2)oc2ccc(OC)cc12,i,i,i,i,15,i,i
COc1ccc2[nH]cc(CCNC(=O)C3CCCCC3)c2c1,i,i,i,i,15,i,i
O=C(COc1ccccc1C(=O)O)Nc1cccc2ccccc12,i,i,i,i,16,i,i
O=C(O)c1ccccc1NS(=O)(=O)c1cccc(C(F)(F)F)c1,i,i,i,i,i,nt,nt
CC(=O)Nc1ccc(S(=O)(=O)NCCc2c[nH]c3ccc(C)cc23)cc1,i,i,i,i,i,nt,nt
Cc1nc2ccccc2c(=O)n1-c1ccc(NS(=O)(=O)c2ccc(F)cc2)cc1,i,i,i,i,i,nt,nt
Cc1ccccc1C(=O)O/N=C(\c1ccccc1)c1ccccn1,i,i,i,i,23,i,43
CC1(C(=O)NS(=O)(=O)c2ccc(Cl)cc2)CCN1C(=O)C1(c2ccc(Cl)cc2)CC1 (stereo not given),i,i,i,i,15,i,i
Cc1sc(NC(=O)/C=C/c2ccc3c(c2)OCO3)nc1-c1ccccc1,i,i,i,i,i,nt,nt
COc1cc(OC)nc(NC(=S)NC(=O)c2ccccc2)n1,i,i,i,i,28,i,i
COc1cccc(-c2nnc(SCC(=O)Nc3ccc(Oc4ccccc4)cc3)n2Cc2ccco2)c1,i,i,nt,nt,nt,nt,nt
CCN(CC)C(=O)CC[C@H]1CC[C@]2(CCCN(Cc3ccc(N(C)C)cc3)C2)O1,i,i,nt,nt,nt,nt,nt
O=[N+]([O-])c1cccc2cnccc12,i,i,i,i,15,i,i
CC(CCN1CCC(C(O)(c2ccccc2)c2ccccc2)CC1)Oc1cccc(F)c1 (stereo not given),i,i,nt,nt,nt,nt,nt
CCC1(c2ccccc2)NC(=O)N(CC(=O)N(C)CC(=O)Nc2cccc(OC)c2)C1=O (stereo not given),i,i,i,i,15,i,i
Cc1ccccc1OCC(=O)Nc1cccc(S(=O)(=O)NC2=NCCC2)c1,i,i,i,i,16,i,i
Cc1ccc(C(=O)c2cc([N+](=O)[O-])ccc2N2CCOCC2)c(C)c1,i,i,i,i,15,i,i
Cn1c(SCC(=O)NCC2CCCO2)nnc1-c1c[nH]c2ccccc12 (stereo not given),i,i,i,i,37,i,i
CCCOc1ccccc1N/C(N)=N/c1nc(C)cc(C)n1,i,i,i,i,i,nt,nt
COC(=O)c1cnn(-c2ccc(Cl)cc2)c1/C=N/NC(=S)Nc1ccccc1,i,i,nt,nt,nt,nt,nt
SMILES,GC-A act,GC-B act,bovine MsrA act,MsrA inh,m5-HT2A agonist,OPRM1 ag,HTR2A ag conf
CCOC(=O)c1cnc(-n2nc(C)cc2C)nc1NCc1ccccc1,i,i,i,i,i,nt,nt
Cc1cc(C)cc(NC(=O)OC2CCC23CCCCC3)c1 (stereo not given),i,i,nt,nt,nt,nt,nt
CCN(CC(=O)NCc1ccc(F)cc1)C(=O)c1cccnc1SC,i,i,i,i,15,i,i
CC(=O)NC(=S)Nc1ccc(NC(=S)NC(=O)/C=C/c2ccco2)cc1,i,i,i,i,i,nt,nt
COc1cc(/C=C2\SC(=O)N(CCNC(=O)c3c(C)noc3C)C2=O)cc(OC)c1OC,i,i,i,i,21,i,i
O=S(=O)(c1ccccc1)c1cnn2c(C(F)(F)F)cc(-c3ccccc3)nc12,i,i,i,i,i,nt,nt
CC(=O)c1ccc(NC(=O)CN2CCC(NC(=O)c3ccccc3C)CC2)cc1,i,i,i,i,23,i,i
Nn1c(SCC(=O)N2CCOCC2)nnc1-c1n[nH]c2c1CCC2,i,i,nt,nt,nt,nt,nt
Cc1ccccc1C(=O)Nc1cccc(-c2cn3ccccc3n2)c1,i,i,i,i,16,i,i
CCCC(=O)N1CCC[C@]2(CC[C@H](CCC(C)=O)O2)C1,i,i,nt,nt,nt,nt,nt
CC(C(=O)Nc1cccc(S(=O)(=O)N2CCOCC2)c1)N1CCN(C/C=C/c2ccccc2)CC1 (stereo not given),i,i,i,i,17,i,21
O=[N+]([O-])c1cccc(S(=O)(=O)NCCc2cn3ccccc3n2)c1,i,i,i,i,15,i,i
OCCNc1ncnc2c1c(-c1ccccc1)c(-c1ccccc1)n2Cc1ccco1,i,i,i,i,14.5,i,i
CCOc1ccccc1C1C(C(=O)Nc2ccccc2OC)=C(C)Nc2nc(CCCO)nn21 (stereo not given),i,i,i,i,30,i,i
CCCCNC(=O)CC1S/C(=N/N=C/c2ccc(OC)cc2)NC1=O (stereo not given),i,i,i,i,i,nt,nt
CN(C)c1ccc(/C=C(\NC(=O)c2ccccc2)C(=O)NCc2cccnc2)cc1,i,i,i,i,i,nt,nt
CN1CCCN(C(=O)CSc2nnc(-c3cccnc3)n2C2CCCCC2)CC1,i,i,nt,nt,nt,nt,nt
O=C(Cc1cccs1)NNC(=S)NCc1ccco1,i,i,i,i,15,i,i
COc1ccc(C2/C(=C(/O)c3ccccc3)C(=O)C(=O)N2CCCN2CCOCC2)cc1 (stereo not given),i,i,i,i,i,nt,nt
Cc1ccc(-c2cc3nc(-c4ccco4)cc(N4CCN(Cc5ccoc5)CC4)n3n2)cc1,i,i,nt,nt,nt,nt,nt
Cc1[nH]c2ccccc2c1C(=O)C(=O)NCCc1c[nH]c2ccccc12,i,i,i,i,15,i,i
